This is part of a sample that, as a whole, favours compounds with a hit. Of some 83,000 tested, about 20% had one in any assay.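 Values shown are percent growth following 48 h exposure of cells in 96-well plates to a single concentration of compound; below 10 was considered active.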 Active and inactive are the calls of the source.
Columns and labels:
Assay in all cases: NCI-60 one-dose screen, 48 h (100 = growth as untreated, 0 = no growth, -100 = all killed)
[1] = system: MOLT-4 leukemia; conditions: 10 µM
[2] = system: SR leukemia; conditions: 10 µM
[3] = system: OVCAR-8 ovarian; conditions: 10 µM
[4] = system: OVCAR-5 ovarian; conditions: 10 µM
[5] = system: SK-OV-3 ovarian; conditions: 10 µM
[6] = system: IGROV1 ovarian; conditions: 10 µM
[7] = system: OVCAR-3 ovarian; conditions: 10 µM
[8] = system: HS 578T breast; conditions: 10 µM
[9] = system: NCI/ADR-RES ovarian; conditions: 10 µM
[10] = system: T-47D breast; conditions: 10 µM
[11] = system: BT-549 breast; conditions: 10 µM
[12] = system: MDA-MB-435 melanoma; conditions: 10 µM
[13] = system: SW-620 colon; conditions: 10 µM
[14] = system: HCT-116 colon; conditions: 10 µM
[15] = system: HCC-2998 colon; conditions: 10 µM
[16] = system: RPMI-8226 leukemia; conditions: 10 µM
[17] = system: OVCAR-4 ovarian; conditions: 10 µM
[18] = system: MCF7 breast; conditions: 10 µM unless noted
[19] = system: KM12 colon; conditions: 10 µM

Measured: growth

COc1ccccc1/C=C/[N+](=O)[O-]
active: [2] -11.9%
inactive: [1] 53.3% | [3] 63.3% | [4] 85.6% | [5] 113% | [6] 53% | [7] 49.9% | [8] 79% | [9] 91.4% | [10] 50.7% | [11] 82.4% | [12] 39.3% | [13] 58.8% | [14] 36.2% | [15] 88.7%

O=C(CBr)Nc1ccc(Cl)cc1
active: [2] -28.8% | [13] 9.26%
inactive: [1] 20.7% | [16] 73.4% | [3] 96.6% | [4] 66.6% | [17] 89.2% | [5] 108% | [8] 115% | [9] 94.5% | [10] 67.8% | [11] 116% | [12] 87% | [18] 45% | [14] 54.4% | [15] 112%

C#CC1(O)CCC(C(C)(C)C)CC1 (centres undefined)
inactive: [1] 114% | [2] 113% | [16] 102% | [3] 95.5% | [4] 105% | [17] 116% | [5] 119% | [7] 103% | [9] 106% | [10] 111% | [11] 122% | [12] 89.8% | [13] 106% | [14] 108% | [19] 100%

CC(=O)Nc1c2sscc-2n(C)c1=O
active: [1] -58% | [2] -27.4% | [16] -51.8% | [4] -60.4% | [17] -96.4% | [5] -100% | [6] -88.4% | [8] -57% | [9] -94.8% | [10] -87.4% | [11] -96.4% | [12] -93.7% | [13] -99% | [18] -60.9% | [14] -100% | [15] -100%

COc1ccc2c(ccc3oc([N+](=O)[O-])cc32)c1
active: [1] -19% | [2] -9.5% | [3] 0.0755% | [4] 9.85% | [5] -12.6% | [8] -7.73% | [9] 2.89% | [11] -35.1% | [12] -77% | [13] 7.19% | [14] 4.98% | [15] -59.3% | [19] -5.99%
inactive: [16] 12.1% | [17] 28.9% | [10] 15.3%

O=[N+]([O-])c1ccc(N2CCOCC2)c2c1no[n+]2[O-]
active: [1] 3.12% | [16] -7.12% | [17] -6.35% | [5] 7.59% | [7] -34.3% | [8] 1.69% | [10] 2.59% | [11] -41.5% | [13] 3.22% | [14] -25.9% | [15] -49.1% | [19] -73.5%
inactive: [3] 28.1% | [4] 43.8% | [9] 16.3% | [12] 29.2% | [18] 13.7%

CC12OOC(c3ccccc31)c1c2ccc2ccccc12 (centres undefined)
inactive: [4] 66.1% | [5] 95.8% | [8] 91.6% | [9] 50.3% | [12] 46.2% | [18] 48.5%
active: [1] -58.3% | [2] -18.8% | [16] -33.8% | [17] -57.7% | [7] -92.4% | [10] -28.8% | [11] -82.2% | [13] -52.1% | [14] -94.5% | [15] -91.7% | [19] -53.1%

O=[N+]([O-])c1ccc(N(CCO)CCO)c2c1no[n+]2[O-]
active: [1] -24.4% | [16] -53.7% | [3] 2.5% | [17] -25.8% | [5] -35.8% | [7] -65.9% | [8] -30.8% | [10] -14.9% | [11] -61.3% | [12] 2.88% | [13] 0.768% | [18] 6.05% | [14] -68.3% | [15] -46.9%
inactive: [4] 18.5% | [9] 18.3%

C/C1=C\[C@H](C)C[C@H](C)OC(=O)C[C@H](c2ccc(O)cc2)NC(=O)[C@@H](Cc2c(Br)[nH]c3ccccc23)N(C)C(=O)[C@H](C)NC(=O)[C@@H](C)C1
active: [1] 2.89% | [2] -3.88% | [16] -56.9% | [4] -35.1% | [17] -54.6% | [5] -20.9% | [6] -79.1% | [8] -40.4% | [9] -21.9% | [10] 4.52% | [11] -76.6% | [12] -12.2% | [13] 6.45% | [18] 9.48% | [14] 0.922% | [15] -86.3%

From PubChem BioAssay (NCI)
